# Nrf2 block: Nrf2 pathway inhibition | A549 ARE-Fluc reporter, luciferase luminescence, 18-24 h | Potency, µM (titrated, usually from 46 µM), without a hit: at the top dose activity change, negative = inhibition, hits mostly inhibitors | hit rate 2.1% among 360,000 | AID 504444; note: % is set by controls: 0 for no effect and ±100 for the full control effect; nearly all actives have a fitted effect of over 60% in size
#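 In this cell-based qHTS, ARE-driven firefly luciferase in A549 cells reports Nrf2 activity; the luminescent signal after BugLite lysis is the measured value, with a prior CellTiter-Fluor read for cell health.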
# Nrf2 activator: activators of Nrf2 (ARE) signaling; hit rate 0.31% among 410,000; AREc32 ARE-luciferase reporter (MCF7-derived line), luminescence, 24 h; Potency, µM (highest dose often 46.1 µM), for inactives: at the highest dose activation, most hits filed as activators; AID 624171; note: % of control where 0% means no effect; nearly all actives have a fitted effect of over 65% in size
#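 Luciferase luminescence (Steady-Glo, 30 min at room temperature) served as the read-out of ARE activation in AREc32 cells treated with compounds for 24 hr at 37 deg C.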
# A549 tox-1: A549 cytotoxicity, counter-screen for Nrf2 inhibitors. A549 ARE-Fluc cells, CellTiter-Fluor viability, 18-24 h. Potency, µM (series often up to 46 µM), without a hit: top-dose activity change, negative = cytotoxicity, actives largely listed as inhibitors. hit rate 0.16% among 390,000. AID 504648; note: % is set by controls: 0 for no effect and ±100 for the full control effect
#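 A549 ARE_Fluc cells in 5% FBS OPTI-MEM were exposed to compounds in concentration-response for 18-24 h at 37 deg C. Viability was read by CellTiter-Fluor fluorescence (Ex 405/Em 525) after 30 min, before the luciferase read.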
# ELG1 repair inh: ELG1-dependent DNA repair inhibition; HEK293T ELG1-luciferase reporter, luminescence, 16 h; DNA damage induced by 5-fluorouridine; Potency, µM (highest dose often 46.1 µM), inactives show at the highest dose activity change, negative = inhibition, hits mostly inhibitors; hit rate 2.3% among 330,000; note: % is set by controls: 0 for no effect and ±100 for the full control effect; nearly all actives have a fitted effect of over 55% in size
#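 In this reporter screen, reduction of luminescence relative to DMSO vehicle indicated activity. Compounds and 5-fluorouridine were added together to 2,000 cells per well, incubated for 16 hr at 37 °C, then developed with ONE-Glo.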
# FLuc counter 3: blocks purified firefly luciferase in Nrf2 counterscreen; shares compounds with Nrf2 block; purified firefly luciferase, luminescence inhibition; hit rate 4% among 1,400; Potency, µM (top dose mostly 57.5 µM), for inactives: at the top dose activity change, negative = inhibition, most hits filed as inhibitors; note: % is set by controls: 0 for no effect and ±100 for the full control effect; nearly all actives have a fitted effect of over 65% in size
# Target sequence (P08659 whole entry, looked up): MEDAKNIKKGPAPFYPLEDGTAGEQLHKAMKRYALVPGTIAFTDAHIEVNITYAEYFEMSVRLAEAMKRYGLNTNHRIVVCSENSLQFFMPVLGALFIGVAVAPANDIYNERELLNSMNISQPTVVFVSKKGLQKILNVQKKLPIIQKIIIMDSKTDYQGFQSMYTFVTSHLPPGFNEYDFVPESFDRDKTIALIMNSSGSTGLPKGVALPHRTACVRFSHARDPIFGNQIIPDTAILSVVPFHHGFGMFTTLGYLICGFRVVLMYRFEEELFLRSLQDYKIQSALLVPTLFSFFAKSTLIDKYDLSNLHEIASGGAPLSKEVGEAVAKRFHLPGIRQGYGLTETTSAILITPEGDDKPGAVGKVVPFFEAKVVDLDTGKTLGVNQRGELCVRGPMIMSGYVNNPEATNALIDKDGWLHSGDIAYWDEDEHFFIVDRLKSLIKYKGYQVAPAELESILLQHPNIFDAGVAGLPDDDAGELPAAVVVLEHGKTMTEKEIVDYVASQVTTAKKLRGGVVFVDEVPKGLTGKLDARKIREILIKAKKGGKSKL
# A549 tox-2: counter-screen for Nrf2 inhibitors: cytotoxicity in A549 ARE cells; shares compounds with Nrf2 block; A549 ARE-Fluc cells, cytotoxicity counterscreen; Potency, µM (titrated, usually from 46.1 µM), for inactives: at the highest dose activity change, negative = cytotoxicity, actives largely listed as inhibitors; hit rate 2% among 1,400;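 note: cells exposed to compounds for 18 to 24 hours; % is set by controls: 0 for no effect and ±100 for the full control effect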
# ARE-Fluc inh: Nrf2 inhibition confirmed, A549 ARE-luciferase; shares compounds with Nrf2 block; A549 ARE-firefly luciferase reporter, luminescence; Potency, µM (top dose mostly 46.1 µM), inactives show at the highest dose activity change, negative = inhibition, hits mostly inhibitors; hit rate 74% among 1,400; note: % is set by controls: 0 for no effect and ±100 for the full control effect; nearly all actives have a fitted effect of over 65% in size
# ELG1 Luc conf: inhibits ELG1-dependent DNA repair in HEK293T cells, confirmed; shares compounds with ELG1 repair inh; HEK293T ELG1-luciferase levels, luminescence; cells co-treated with 5-fluorouridine; Potency, µM (top dose mostly 46.1 µM), for inactives: at the top dose activity change, negative = inhibition, most hits filed as inhibitors; hit rate 68% among 670; AID 624248; note: % is set by controls: 0 for no effect and ±100 for the full control effect; nearly all actives have a fitted effect of over 55% in size
# ELG1-Luc MMS: inhibits ELG1-dependent repair under MMS stimulation in HEK293T cells; hit rate 53% among 670; HEK293T luciferase-tagged ELG1 level, MMS stimulated; shares compounds with ELG1 repair inh; Potency, µM (doses to about 46.1 µM), for the others: top-dose activity change, negative = inhibition, actives largely listed as inhibitors; note: % is set by controls: 0 for no effect and ±100 for the full control effect; nearly all actives have a fitted effect of over 60% in size
# ELG1 5-FU: confirmation of ELG1 repair inhibitors: viability with 5FU. shares compounds with ELG1 repair inh. 670 tested, under 10 active. Potency, µM (highest dose often 46.1 µM), for inactives: at the top dose activity change, negative = viability loss, actives largely listed as cytotoxic. cell viability with 5-FU, ELG1-dependent repair;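 note: ELG1-luc HEK293T cells cotreated with 5-fluorouridine at 10 µM final; viability measured 16 h after compound addition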
# ELG1 MMS viab: confirmation of ELG1 repair inhibitors: viability with MMS; shares compounds with ELG1 repair inh; Cell viability with MMS, ELG1-dependent DNA repair; Potency, µM (highest dose often 46.1 µM), for the others: at the highest dose activity change, negative = viability loss, most hits filed as cytotoxic; hit rate 33% among 670; AID 624251;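 note: ELG1-luc HEK293T cells co-treated with 10 µM MMS; viability read 16 h after compound addition; % is set by controls: 0 for no effect and ±100 for the full control effect; nearly all actives have a fitted effect of over 60% in size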
# ELG1 unstim viab: affects unstimulated cell viability, ELG1 hit counter-screen; Potency, µM (series often up to 45.9 µM), for inactives: at the top dose activity change, negative = loss of viability, most hits filed as cytotoxic; AID 624252; shares compounds with ELG1 repair inh; cell viability counter-screen, unstimulated, luminescence; hit rate 8% among 900;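 note: compound exposure lasted 16 hours before reading; % is set by controls: 0 for no effect and ±100 for the full control effect; nearly all actives have a fitted effect of over 55% in size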
# The depositor's hits bear a star; ? = inconclusive; / = no result shown. An excerpt weighted towards active compounds, which were near 3.7% of everything screened. Calls come from the whole dose curve; as a rule, active = well fitted curve in the direction sought with a large enough effect; inconclusive = small, poorly fitted or top-dose-only effect, or another doubt; inactive = no such curve, though single readings can be large; an effect the other way counts as inactive or inconclusive. Potency is the fitted concentration of half-maximal effect.
SMILES,Nrf2 block,Nrf2 activator,A549 tox-1,ELG1 repair inh,FLuc counter 3,A549 tox-2,ARE-Fluc inh,ELG1 Luc conf,ELG1-Luc MMS,ELG1 5-FU,ELG1 MMS viab,ELG1 unstim viab
O=C(Nc1cccc(S(=O)(=O)Nc2ccc(Cl)cc2)c1)c1ccc(Cl)nc1,3.3µM*,0%,?,?,-16%,-22%,4.1µM*,/,/,/,/,/
O=C(C=Cc1ccccc1)c1c[nH]c2ccccc2c1=O,2%,?,4%,/,/,/,/,/,/,/,/,/
c1ccc(-c2ccc(-c3nc(-c4ccccn4)no3)cc2)cc1,?,-2%,-6%,?,/,/,/,/,/,/,/,/
COC(=O)CCn1nnc(-c2ccc(C(C)C)cc2)n1,0.52µM*,-2%,-1%,?,11µM*,-1%,0.58µM*,/,/,/,/,/
Cn1c(=O)c2c(nc(SCC(=O)Nc3ccccc3)n2Cc2ccccc2F)n(C)c1=O,7%,-1%,-10%,/,/,/,/,/,/,/,/,/
CCOC(=O)c1c(C)[nH]c(C(=O)NNC(=O)c2ccccc2F)c1C,?,0%,-14%,?,/,/,/,/,/,/,/,-9%
Cc1cc2oc(=O)cc(CSc3nnc(-c4cccs4)o3)c2cc1C(C)C,8.2µM*,0%,?,?,-2%,-2%,?,/,/,/,/,/
Cc1oc(-c2ccc(Cl)cc2)nc1CN1CCCC(C(=O)N2CCN(C(=O)c3ccco3)CC2)C1 (configuration not stated),3.3µM*,1%,17%,4.1µM*,0%,-15%,6.5µM*,14µM*,1.3µM*,-8%,1.6µM*,?
O=C(Nc1ccc(F)cc1)c1cccc(N2CCCS2(=O)=O)c1,?,8%,1%,/,/,/,/,/,/,/,/,/
